Reference: PubChem BioAssay (Tox21)
Inconclusive results are not listed. Calls of active or inactive are those of the source. Unless noted, the call rests on the fitted dose curve; in most records, active means well fitted curve in the direction sought with a large enough effect in the repeat runs; inconclusive means weak or mixed curves; inactive means no such curve, though single readings can be large; an effect the other way counts as inactive or inconclusive.

How the values were obtained:
[1] = qHTS assay for small molecules that induce genotoxicity in human embryonic kidney cells expressing luciferase-tagged ATAD5 (AID 651632); further: nearly all actives have a fitted effect of over 15% in size
Procedure, shortened: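 HEK293T cells carrying a luciferase reporter tagged to ATAD5 were exposed to compound or DMSO vehicle for 16 hr at 37C, 5% CO2. Amplite was added, and after 30 min at room temperature luciferase activity was read as a marker of ATAD5 induction.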

[2] = qHTS assay for small molecule agonists of the p53 signaling pathway - cell viability (AID 651633; calls by dose curve;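 further: p53RE-bla HCT reporter cells with a stable beta-lactamase p53 reporter; series mostly up to about 83 µM; nearly all actives have a fitted effect of over 30% in size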)
Procedure, shortened: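 p53RE-bla cells were treated with compound for 16 hours at 37 C. Cytotoxicity was then measured as CellTiter-Glo luminescence after 30 min at room temperature.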

[3] = qHTS assay for small molecules that induce genotoxicity in human embryonic kidney cells expressing luciferase-tagged ATAD5 - cell viability (AID 651634; calls by dose curve; further: nearly all actives have a fitted effect of over 25% in size)
Procedure, shortened: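 HEK293T cells expressing luciferase-tagged ATAD5 were exposed to compound or DMSO for 15.5 hr at 37C, 5% CO2. Viability was then read as live-cell protease activity by CellTiter-Fluor fluorescence after 30 min at 37C.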

[4] = qHTS assay for small molecule disruptors of the mitochondrial membrane potential - cell viability (AID 720634; calls by dose curve;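 further: human HepG2 liver cancer cells; series mostly up to about 83 µM; nearly all actives have a fitted effect of over 20% in size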)
Procedure, shortened: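 HepG2 cells seeded overnight at 37 C, then exposed to compound or DMSO for 1 hr at 37 C, 5% CO2. m-MPI dye added, then CellTiter-Glo for 30 min at room temperature; viability read as ATP luminescence.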

[5] = qHTS assay for small molecule disruptors of the mitochondrial membrane potential (AID 720635)
Procedure, shortened: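 HepG2 cells exposed to compound 1 hr at 37C, then Mito-MPS dye 30 min. Ratio read of aggregate (540/590 nm) versus monomer (490/535 nm) fluorescence.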

[6] = qHTS assay to test for compound auto fluorescence at 590 nm (red) in HepG2 cells (AID 720674)
Procedure, shortened: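 HepG2 cells, 2,000 per well in MEM with 10% FBS, attached overnight at 37 C, then got 23 nL compound or DMSO. After 1 hr at 37 C, 5% CO2, red fluorescence was read at 540/590 nm against Rose Bengal sodium as reference.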

[7] = qHTS assay to test for compound auto fluorescence at 535 nm (green) in HepG2 cells (AID 720675)
[8] = qHTS assay to test for compound auto fluorescence at 460 nm (blue) in HEK293 cells (AID 720678)
Procedure, shortened: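 Auto fluorescence in the blue band was quantified as triamterene equivalency. HEK293 cells were seeded at 2,000/well, dosed after a 4-5 hr attachment, and kept overnight at 37C before the 405/460 nm reading.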

[9] = qHTS assay to test for compound auto fluorescence at 590 nm (red) in HEK293 cells (AID 720679)
Procedure, shortened: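 Autofluorescence equivalency to Rose Bengal sodium, 540/590nm, in HEK293 cells exposed overnight to 23 nL compound per well.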

[10] = qHTS assay to test for compound auto fluorescence at 535 nm (green) in HEK293 cells (AID 720680)
[11] = qHTS assay to test for compound auto fluorescence at 460 nm (blue) in HEK293 cell free culture (AID 720681)
Procedure, shortened: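 Compounds were added to cell-free DMEM with 10% FBS and fluorescence read directly. The blue channel used 405 nm excitation and 460 nm emission, with triamterene as the reference fluorophore.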

[12] = qHTS assay to test for compound auto fluorescence at 535 nm (green) in HEK293 cell free culture (AID 720682)
Procedure, shortened: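 Green-channel intensity (Ex/Em 485/535 nm) was recorded from compound-treated wells containing only DMEM with 10% FBS. Fluorescein provided the equivalency standard.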

[13] = qHTS assay to test for compound auto fluorescence at 590 nm (red) in HEK293 cell free culture (AID 720683)
Procedure, shortened: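 Cell-free wells of DMEM with 10% FBS received compound, and intrinsic fluorescence was read at excitation/emission 540/590 nm. Values expressed as equivalence to Rose Bengal sodium.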

[14] = qHTS assay to test for compound auto fluorescence at 590 nm (red) in HepG2 cell free culture (AID 720684)
Procedure, shortened: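 Compound was pinned into wells holding MEM with 10% FBS and no cells, and red fluorescence was read at Ex/Em 540/590 nm. Signal is expressed as auto fluorescence equivalency relative to Rose Bengal sodium.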

[15] = qHTS assay to test for compound auto fluorescence at 460 nm (blue) in HepG2 cell free culture (AID 720685)
Procedure, shortened: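 Compound (23 nL) or DMSO pinned into cell-free MEM with 10% FBS; blue fluorescence read at 405/460 nm excitation/emission, expressed as auto-fluorescence equivalency to triamterene.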

[16] = qHTS assay to test for compound auto fluorescence at 535 nm (green) in HepG2 cell free culture (AID 720686)
[17] = qHTS assay to test for compound auto fluorescence at 460 nm (blue) in HepG2 cells (AID 720687)
Procedure, shortened: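 HepG2 cells in MEM with 10% FBS, attached overnight at 37 C, were exposed to compound or DMSO for 1 hr at 37 C, 5% CO2. Blue fluorescence was read at 405/460 nm, with triamterene as reference fluorophore.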

[18] = target: Glucocorticoid receptor (Homo sapiens) (UniProt P04150); test: qHTS assay to identify small molecule agonists of the glucocorticoid receptor (GR) signaling pathway (AID 720691; active means well fitted activation curve with a large enough effect in the signal ratio in the repeat runs, not every such curve was filed as active; the % refers to the signal ratio)
Sequence of Glucocorticoid receptor (Homo sapiens) (P04150 whole entry, looked up): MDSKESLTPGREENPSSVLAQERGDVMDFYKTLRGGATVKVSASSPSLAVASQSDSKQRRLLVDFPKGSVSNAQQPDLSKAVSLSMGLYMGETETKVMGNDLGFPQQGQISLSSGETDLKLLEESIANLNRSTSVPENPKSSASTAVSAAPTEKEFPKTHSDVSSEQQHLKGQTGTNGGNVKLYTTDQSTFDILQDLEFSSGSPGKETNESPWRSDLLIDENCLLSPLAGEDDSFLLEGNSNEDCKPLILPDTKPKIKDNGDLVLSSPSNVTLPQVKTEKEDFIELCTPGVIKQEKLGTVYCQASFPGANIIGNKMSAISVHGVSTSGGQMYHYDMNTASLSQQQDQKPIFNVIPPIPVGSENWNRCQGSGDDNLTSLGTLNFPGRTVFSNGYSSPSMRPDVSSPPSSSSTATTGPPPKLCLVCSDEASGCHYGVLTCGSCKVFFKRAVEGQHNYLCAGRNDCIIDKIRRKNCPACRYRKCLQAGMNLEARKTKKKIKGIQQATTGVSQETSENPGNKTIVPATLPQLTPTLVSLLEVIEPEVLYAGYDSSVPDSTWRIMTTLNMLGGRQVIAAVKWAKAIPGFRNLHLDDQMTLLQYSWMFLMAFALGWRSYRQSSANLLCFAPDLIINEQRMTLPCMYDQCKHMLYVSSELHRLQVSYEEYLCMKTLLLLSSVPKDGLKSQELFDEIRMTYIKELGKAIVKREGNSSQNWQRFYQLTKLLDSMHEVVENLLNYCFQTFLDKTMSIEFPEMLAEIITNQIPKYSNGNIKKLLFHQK
Procedure, shortened: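 GR-bla HeLa cells (beta-lactamase reporter under glucocorticoid response element) were plated 4 h at 37 C/5% CO2, given compounds in DMSO, and incubated 18 h at 37 C. LiveBLAzer B/G FRET substrate was added for 2 h at room temperature, then fluorescence intensity read.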

[19] = target: Glucocorticoid receptor (Homo sapiens) (UniProt P04150); test: qHTS assay to identify small molecule antagonists of the glucocorticoid receptor (GR) signaling pathway (AID 720692; active means well fitted inhibition curve with a large enough effect in the signal ratio in the repeat runs, not every such curve was filed as active; the % refers to the signal ratio)
Procedure, shortened: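 GR-bla HeLa cells (beta-lactamase reporter under glucocorticoid response element) were pre-plated 4 h at 37 C, treated with compounds plus 5 nM dexamethasone (final) for 18 h, then read by LiveBLAzer B/G FRET fluorescence after 2 h.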

Measured: Potency

CC(=O)Nc1cccc(C)c1
inactive: all assays above

CCC(C)(CCC(C)C)C(=O)O (stereo not drawn)
not listed: [5] | [12] | [18] | [19]
inactive: all other assays above

COC(=O)CCc1ccc(OCC(O)CNC(C)C)cc1 (stereo not drawn)
not listed: [13] | [19]
inactive: all other assays above

Nc1ncnc(Nc2ccccc2)n1
not listed: [7] | [17] | [19]
inactive: all other assays above

COC(=O)CCCCCCCC(=O)OC
not listed: [5]
inactive: all other assays above

NNc1nnc(NN)c2ccccc12
not listed: [5] | [13] | [18] | [19]
inactive: all other assays above

OCCC(F)(F)C(F)(F)C(F)(F)C(F)(F)C(F)(F)C(F)(F)C(F)(F)C(F)(F)F
not listed: [5] | [7] | [18] | [19]
inactive: all other assays above

CCCCCCCCCCl
not listed: [2] | [4] | [17] | [18] | [19]
inactive: all other assays above

COc1ccc2c(c1OC)C(=O)O[C@@H]2[C@H]1c2c(cc3c(c2OC)OCO3)CCN1C
not listed: [3] | [7] | [17] | [19]
inactive: all other assays above

O=S(=O)(O)c1cc(O)c2ccc(Nc3ccccc3)cc2c1
not listed: [4] | [5] | [18] | [19]
inactive: all other assays above

COc1cc(N)ccc1C
not listed: [3] | [12] | [17] | [19]
inactive: all other assays above

CCOC(=O)CC(=O)c1ccccc1
not listed: [4] | [5] | [12]
inactive: all other assays above

CC(CN)CC(C)(C)CCN (stereo not drawn)
not listed: [4] | [7]
inactive: all other assays above

O=C(OCC(COC(=O)c1cccnc1)(COC(=O)c1cccnc1)COC(=O)c1cccnc1)c1cccnc1
not listed: [2] | [13] | [17]
inactive: all other assays above
